3 molecules from ChEMBL document CHEMBL1961873, “Compounds: GSK PKIS; Assays: Nanosyn kinase panel” (2012) can be followed below.

Experiment [1] concerns the target T1, Mitogen-activated protein kinase 12 (Homo sapiens) (UniProt P53778).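 Note: values are averaged p38gamma kinase inhibition readings, compounds tested at 1 µM.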
T1 sequence (whole entry): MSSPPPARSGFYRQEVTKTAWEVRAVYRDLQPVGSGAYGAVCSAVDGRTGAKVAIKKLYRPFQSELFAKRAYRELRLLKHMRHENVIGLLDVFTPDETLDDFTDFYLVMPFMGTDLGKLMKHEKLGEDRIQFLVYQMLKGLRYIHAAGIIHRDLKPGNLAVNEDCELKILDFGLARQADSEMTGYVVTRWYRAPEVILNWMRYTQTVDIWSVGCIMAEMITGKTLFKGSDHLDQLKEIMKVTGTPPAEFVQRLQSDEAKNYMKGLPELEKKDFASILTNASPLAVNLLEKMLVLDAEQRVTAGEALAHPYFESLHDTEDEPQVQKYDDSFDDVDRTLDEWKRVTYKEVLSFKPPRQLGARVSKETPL
Conditions: at 1 µM.

Experiment [2] addresses SRSF protein kinase 1 (Homo sapiens) (UniProt Q96SB4). Conditions: at 0.1 µM.
The target is the same in experiment [3]. To be noted: at 1 µM.
Experiment [4] deals with Phosphatidylinositol 4,5-bisphosphate 3-kinase catalytic subunit alpha isoform (Homo sapiens) (UniProt P42336). Conditions: at 0.1 µM.
For experiment [5] the target is unchanged. Conditions: at 1 µM.
The target of experiment [6] is T2, Phosphatidylinositol 4,5-bisphosphate 3-kinase catalytic subunit delta isoform (Homo sapiens) (UniProt O00329).
T2 sequence (whole entry): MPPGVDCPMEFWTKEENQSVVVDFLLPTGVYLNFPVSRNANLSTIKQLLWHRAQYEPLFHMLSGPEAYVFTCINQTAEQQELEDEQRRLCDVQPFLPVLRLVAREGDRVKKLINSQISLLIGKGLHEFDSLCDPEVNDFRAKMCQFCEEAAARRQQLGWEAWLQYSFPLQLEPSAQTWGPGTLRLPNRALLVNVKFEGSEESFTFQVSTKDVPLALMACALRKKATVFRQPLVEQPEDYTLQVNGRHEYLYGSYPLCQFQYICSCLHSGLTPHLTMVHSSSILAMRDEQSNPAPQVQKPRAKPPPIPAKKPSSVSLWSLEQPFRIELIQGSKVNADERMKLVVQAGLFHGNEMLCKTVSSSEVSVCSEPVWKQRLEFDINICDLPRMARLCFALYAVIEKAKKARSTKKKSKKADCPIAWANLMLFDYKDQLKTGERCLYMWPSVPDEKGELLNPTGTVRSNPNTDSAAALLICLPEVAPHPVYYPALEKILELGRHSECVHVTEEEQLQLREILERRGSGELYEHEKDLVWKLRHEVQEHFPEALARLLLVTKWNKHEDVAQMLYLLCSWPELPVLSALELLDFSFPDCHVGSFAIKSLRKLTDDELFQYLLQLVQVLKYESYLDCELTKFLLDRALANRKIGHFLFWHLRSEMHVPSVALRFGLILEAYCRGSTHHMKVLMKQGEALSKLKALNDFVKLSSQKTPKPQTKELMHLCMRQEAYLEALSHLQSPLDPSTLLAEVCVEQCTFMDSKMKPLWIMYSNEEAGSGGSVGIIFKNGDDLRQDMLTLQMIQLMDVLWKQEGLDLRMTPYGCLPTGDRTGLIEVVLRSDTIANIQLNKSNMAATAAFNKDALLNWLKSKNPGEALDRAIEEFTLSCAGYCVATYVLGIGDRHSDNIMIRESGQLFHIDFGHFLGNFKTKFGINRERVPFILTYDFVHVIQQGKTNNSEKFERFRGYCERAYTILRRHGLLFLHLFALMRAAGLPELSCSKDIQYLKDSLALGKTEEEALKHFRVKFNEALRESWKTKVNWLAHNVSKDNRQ
Conditions: at 0.1 µM.

Experiment [7] has as its target T2, Phosphatidylinositol 4,5-bisphosphate 3-kinase catalytic subunit delta isoform (Homo sapiens). To be noted: at 1 µM.
Experiment [8] deals with Phosphatidylinositol 4-kinase beta (Homo sapiens) (UniProt Q9UBF8). Conditions: at 0.1 µM.
The target is the same in experiment [9]. To be noted: at 1 µM.
For experiment [10], the target named is Sphingosine kinase 1 (Homo sapiens) (UniProt Q9NYA1). Conditions: at 0.1 µM.
Experiment [11] has the same target. Conditions: at 1 µM.
In experiment [12] the target is T3, Sphingosine kinase 2 (Homo sapiens) (UniProt Q9NRA0).
T3 sequence (whole entry): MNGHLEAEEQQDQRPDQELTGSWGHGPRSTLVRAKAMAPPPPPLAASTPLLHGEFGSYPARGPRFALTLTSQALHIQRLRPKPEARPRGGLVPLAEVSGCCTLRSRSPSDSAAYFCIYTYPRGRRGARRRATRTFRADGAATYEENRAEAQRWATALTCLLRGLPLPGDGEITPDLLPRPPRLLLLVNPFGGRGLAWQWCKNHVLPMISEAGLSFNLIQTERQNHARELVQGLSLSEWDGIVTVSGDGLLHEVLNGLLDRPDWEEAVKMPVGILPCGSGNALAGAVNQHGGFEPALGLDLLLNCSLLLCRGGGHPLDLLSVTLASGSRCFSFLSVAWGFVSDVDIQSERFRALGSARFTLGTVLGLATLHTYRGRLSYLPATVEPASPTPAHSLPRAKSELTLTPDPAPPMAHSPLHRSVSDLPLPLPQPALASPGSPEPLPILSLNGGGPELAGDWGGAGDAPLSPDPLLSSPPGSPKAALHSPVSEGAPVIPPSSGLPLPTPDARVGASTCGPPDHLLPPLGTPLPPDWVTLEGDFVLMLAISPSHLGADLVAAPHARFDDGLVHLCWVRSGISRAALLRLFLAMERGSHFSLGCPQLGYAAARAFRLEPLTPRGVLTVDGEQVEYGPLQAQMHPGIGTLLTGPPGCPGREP
Conditions: at 0.1 µM.

Experiment [13] concerns the target T3, Sphingosine kinase 2 (Homo sapiens). Conditions: at 1 µM.
Experiment [14] has as its target Casein kinase II subunit alpha (Homo sapiens) (UniProt P68400). To be noted: at 0.1 µM.
For experiment [15] the target is unchanged. Conditions: at 1 µM.
The target of experiment [16] is T4, Inhibitor of nuclear factor kappa-B kinase subunit alpha (Homo sapiens) (UniProt O15111).
T4 sequence (whole entry): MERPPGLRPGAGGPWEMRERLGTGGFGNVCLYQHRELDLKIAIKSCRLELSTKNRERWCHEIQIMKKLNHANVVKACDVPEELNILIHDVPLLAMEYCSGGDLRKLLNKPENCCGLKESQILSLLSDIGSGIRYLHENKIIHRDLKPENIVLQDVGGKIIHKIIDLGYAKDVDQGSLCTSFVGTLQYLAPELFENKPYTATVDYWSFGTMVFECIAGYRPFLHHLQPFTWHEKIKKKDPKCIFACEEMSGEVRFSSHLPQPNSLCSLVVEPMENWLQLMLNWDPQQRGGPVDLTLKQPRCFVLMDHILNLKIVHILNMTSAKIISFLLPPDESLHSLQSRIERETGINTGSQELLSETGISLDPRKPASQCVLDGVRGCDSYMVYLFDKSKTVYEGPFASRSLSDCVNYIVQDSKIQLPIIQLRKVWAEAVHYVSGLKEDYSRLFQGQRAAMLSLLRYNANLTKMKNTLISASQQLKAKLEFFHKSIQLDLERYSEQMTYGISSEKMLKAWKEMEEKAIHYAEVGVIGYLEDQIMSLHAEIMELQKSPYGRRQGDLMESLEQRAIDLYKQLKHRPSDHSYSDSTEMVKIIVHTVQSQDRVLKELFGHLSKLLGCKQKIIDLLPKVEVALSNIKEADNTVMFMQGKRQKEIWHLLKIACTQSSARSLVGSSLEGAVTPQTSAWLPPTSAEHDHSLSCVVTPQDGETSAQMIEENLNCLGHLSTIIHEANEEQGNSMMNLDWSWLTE
Conditions: at 0.1 µM.

Experiment [17] concerns the target T4, Inhibitor of nuclear factor kappa-B kinase subunit alpha (Homo sapiens). To be noted: at 1 µM.
Experiment [18] deals with T5, Inhibitor of nuclear factor kappa-B kinase subunit beta (Homo sapiens) (UniProt O14920).
T5 sequence (whole entry): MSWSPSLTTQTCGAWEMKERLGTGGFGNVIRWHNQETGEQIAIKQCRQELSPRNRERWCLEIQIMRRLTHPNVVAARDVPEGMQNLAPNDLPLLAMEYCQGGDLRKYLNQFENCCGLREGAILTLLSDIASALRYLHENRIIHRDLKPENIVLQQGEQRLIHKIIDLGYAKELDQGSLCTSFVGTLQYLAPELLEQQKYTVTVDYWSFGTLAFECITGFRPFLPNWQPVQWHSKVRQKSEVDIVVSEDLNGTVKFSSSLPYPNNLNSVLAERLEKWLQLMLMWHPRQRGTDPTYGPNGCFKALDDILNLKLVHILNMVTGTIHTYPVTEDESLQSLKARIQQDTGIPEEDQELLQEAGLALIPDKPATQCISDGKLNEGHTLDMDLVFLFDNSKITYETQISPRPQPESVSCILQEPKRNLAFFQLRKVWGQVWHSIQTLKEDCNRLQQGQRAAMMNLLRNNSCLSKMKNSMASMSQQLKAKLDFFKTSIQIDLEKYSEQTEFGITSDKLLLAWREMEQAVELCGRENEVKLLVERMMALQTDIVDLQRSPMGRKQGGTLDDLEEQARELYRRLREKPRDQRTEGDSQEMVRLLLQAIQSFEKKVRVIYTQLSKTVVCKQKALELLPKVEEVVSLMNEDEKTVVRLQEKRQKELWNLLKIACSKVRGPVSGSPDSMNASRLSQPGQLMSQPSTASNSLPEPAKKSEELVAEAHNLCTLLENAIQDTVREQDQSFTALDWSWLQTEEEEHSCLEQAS
Conditions: at 0.1 µM.

Experiment [19] concerns the target T5, Inhibitor of nuclear factor kappa-B kinase subunit beta (Homo sapiens). To be noted: at 1 µM.
Experiment [20] has as its target T6, Inhibitor of nuclear factor kappa-B kinase subunit epsilon (Homo sapiens) (UniProt Q14164).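 Note: mean inhibition of IKKε reported, from the GSK PKIS dataset.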
T6 sequence (whole entry): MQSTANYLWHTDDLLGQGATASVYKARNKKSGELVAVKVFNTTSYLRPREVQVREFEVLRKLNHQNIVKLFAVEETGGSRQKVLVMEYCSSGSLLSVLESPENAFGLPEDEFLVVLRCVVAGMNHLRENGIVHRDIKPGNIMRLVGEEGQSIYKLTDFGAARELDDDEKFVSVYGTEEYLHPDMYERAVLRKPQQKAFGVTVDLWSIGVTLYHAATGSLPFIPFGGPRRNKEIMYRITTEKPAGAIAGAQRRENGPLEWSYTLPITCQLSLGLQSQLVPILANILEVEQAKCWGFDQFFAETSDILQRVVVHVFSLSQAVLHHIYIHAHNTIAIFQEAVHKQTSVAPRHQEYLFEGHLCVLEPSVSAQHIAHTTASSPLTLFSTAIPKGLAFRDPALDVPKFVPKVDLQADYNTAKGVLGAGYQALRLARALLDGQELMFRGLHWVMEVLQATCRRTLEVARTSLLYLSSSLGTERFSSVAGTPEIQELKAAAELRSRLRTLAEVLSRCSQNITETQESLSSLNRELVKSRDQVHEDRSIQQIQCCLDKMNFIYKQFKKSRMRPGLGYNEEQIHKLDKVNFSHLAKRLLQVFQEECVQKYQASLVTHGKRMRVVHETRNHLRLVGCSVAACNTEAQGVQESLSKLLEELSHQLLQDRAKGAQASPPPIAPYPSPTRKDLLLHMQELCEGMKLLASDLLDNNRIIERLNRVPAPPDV
To be noted: at 0.1 µM.

Chain of Phosphatidylinositol 4,5-bisphosphate 3-kinase catalytic subunit alpha isoform (Homo sapiens) (P42336 whole entry, canonical isoform): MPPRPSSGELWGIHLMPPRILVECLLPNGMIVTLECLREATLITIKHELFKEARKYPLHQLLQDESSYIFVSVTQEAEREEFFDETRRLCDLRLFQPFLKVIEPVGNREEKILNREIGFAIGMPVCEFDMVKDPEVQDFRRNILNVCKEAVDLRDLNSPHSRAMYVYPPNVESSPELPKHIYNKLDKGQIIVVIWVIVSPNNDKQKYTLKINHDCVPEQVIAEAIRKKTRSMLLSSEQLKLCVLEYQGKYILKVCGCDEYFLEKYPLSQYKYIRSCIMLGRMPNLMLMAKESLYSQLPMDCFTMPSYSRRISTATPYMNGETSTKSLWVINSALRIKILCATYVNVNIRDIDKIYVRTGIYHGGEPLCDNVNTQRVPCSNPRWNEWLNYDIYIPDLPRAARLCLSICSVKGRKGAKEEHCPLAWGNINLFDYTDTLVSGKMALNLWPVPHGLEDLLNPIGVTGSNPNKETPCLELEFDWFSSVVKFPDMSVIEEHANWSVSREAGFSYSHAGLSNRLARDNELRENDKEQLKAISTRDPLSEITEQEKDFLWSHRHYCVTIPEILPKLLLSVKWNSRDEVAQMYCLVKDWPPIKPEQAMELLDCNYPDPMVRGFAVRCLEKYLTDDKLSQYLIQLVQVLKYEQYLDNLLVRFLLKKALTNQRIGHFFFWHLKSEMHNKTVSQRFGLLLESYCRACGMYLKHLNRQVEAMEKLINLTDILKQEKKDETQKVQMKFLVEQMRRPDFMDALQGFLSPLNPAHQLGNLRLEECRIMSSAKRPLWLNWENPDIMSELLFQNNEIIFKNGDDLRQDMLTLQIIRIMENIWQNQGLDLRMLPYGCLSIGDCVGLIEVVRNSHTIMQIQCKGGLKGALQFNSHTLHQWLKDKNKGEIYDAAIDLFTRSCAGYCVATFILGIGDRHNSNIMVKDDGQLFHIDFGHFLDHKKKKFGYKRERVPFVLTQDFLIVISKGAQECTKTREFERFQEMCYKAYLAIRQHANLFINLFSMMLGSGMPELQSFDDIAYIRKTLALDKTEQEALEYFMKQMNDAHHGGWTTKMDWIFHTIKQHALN
Chain of Casein kinase II subunit alpha (Homo sapiens) (P68400 whole entry, looked up): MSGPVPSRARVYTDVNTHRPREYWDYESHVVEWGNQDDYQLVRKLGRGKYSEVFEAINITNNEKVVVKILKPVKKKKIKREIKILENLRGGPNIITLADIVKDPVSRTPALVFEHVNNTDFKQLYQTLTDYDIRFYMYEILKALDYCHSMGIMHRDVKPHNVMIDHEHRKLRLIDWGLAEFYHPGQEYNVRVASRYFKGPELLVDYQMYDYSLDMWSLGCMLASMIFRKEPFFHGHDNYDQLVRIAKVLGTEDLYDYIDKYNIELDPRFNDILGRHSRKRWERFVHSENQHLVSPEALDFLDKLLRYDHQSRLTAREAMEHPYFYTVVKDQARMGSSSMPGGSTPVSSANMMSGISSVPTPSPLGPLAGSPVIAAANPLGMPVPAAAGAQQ
Chain of Phosphatidylinositol 4-kinase beta (Homo sapiens) (Q9UBF8 2-816 limits assumed): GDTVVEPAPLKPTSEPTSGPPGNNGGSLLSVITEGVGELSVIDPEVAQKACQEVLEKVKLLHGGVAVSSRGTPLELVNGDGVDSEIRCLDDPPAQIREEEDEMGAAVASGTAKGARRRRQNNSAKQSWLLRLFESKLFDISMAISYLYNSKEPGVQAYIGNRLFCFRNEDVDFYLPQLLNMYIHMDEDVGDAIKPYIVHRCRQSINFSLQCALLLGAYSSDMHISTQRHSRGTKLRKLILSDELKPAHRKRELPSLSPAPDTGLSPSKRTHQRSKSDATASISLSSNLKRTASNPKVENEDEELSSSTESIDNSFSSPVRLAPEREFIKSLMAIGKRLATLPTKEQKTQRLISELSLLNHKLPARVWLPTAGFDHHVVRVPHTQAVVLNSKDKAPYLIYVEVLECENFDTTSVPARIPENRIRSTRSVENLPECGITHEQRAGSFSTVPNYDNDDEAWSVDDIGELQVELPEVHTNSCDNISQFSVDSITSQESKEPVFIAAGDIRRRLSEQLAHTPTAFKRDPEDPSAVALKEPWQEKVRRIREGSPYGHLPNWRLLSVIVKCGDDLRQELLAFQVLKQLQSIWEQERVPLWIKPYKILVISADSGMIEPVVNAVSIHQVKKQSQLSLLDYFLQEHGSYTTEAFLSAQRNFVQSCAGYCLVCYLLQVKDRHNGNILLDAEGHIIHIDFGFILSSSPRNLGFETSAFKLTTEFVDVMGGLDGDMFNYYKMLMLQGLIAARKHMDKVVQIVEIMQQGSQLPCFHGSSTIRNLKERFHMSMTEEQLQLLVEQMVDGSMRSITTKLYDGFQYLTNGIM
Chain of Sphingosine kinase 1 (Homo sapiens) (Q9NYA1 whole entry): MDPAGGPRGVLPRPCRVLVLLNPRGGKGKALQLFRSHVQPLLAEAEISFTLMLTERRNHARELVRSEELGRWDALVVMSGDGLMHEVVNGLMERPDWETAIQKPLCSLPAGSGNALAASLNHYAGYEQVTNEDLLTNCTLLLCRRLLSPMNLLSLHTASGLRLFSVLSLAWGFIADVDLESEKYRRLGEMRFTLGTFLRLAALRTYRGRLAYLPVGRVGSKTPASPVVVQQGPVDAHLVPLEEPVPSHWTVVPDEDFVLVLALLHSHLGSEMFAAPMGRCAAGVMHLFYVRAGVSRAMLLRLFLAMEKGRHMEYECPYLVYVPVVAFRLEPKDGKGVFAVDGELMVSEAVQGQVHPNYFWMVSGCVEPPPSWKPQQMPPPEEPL
Chain of SRSF protein kinase 1 (Homo sapiens) (Q96SB4 whole entry): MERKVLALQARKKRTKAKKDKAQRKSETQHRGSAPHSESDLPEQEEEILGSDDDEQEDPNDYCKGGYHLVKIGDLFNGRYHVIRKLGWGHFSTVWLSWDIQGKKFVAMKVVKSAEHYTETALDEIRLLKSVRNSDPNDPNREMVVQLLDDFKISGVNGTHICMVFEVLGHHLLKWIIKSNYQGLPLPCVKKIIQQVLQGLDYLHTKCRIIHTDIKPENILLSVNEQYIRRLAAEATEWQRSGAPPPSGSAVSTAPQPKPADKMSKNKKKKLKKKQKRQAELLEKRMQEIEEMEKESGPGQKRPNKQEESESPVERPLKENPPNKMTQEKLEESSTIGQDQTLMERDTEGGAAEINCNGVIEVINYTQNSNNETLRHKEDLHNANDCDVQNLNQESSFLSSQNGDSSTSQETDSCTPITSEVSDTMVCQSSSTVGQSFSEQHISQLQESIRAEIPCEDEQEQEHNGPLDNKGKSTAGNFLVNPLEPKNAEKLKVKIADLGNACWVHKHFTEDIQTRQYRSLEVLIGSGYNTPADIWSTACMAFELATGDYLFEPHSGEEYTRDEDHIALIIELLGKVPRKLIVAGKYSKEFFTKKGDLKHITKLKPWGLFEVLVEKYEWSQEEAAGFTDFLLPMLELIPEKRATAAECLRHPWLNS

One may read the inhibition as the drop in the measured response relative to a control, in per cent. In the case of `Cc1cc(O)cc(C)c1/C=C/c1cncc(C(N)=O)c1`, the inhibition in experiment [1] was 1.72%; in [2], -2.4%; in experiment [3], -0.6%; in [4], 0.88%; in experiment [5], 3.67%; in [6], 0.87%. In addition, the inhibition in [7] was 2.16%; in [8], 0.44%; in experiment [9], -1.46%; in experiment [10], -0.95%; in experiment [11], -2.84%; in [12], 0.32%. The inhibition in experiment [13] was determined as 0.47%; in experiment [14], 2%; in experiment [15], 1.41%; in [16] it was 7.66%; in experiment [17], 1.26%; in experiment [18], 1.7%. The inhibition in experiment [19] turned out to be 1.13%; in [20] it was 1.74%.
With `CN(c1ccc(NC(=O)NCCN2CCOCC2)cc1)c1ccnc(Nc2ccc(CS(C)(=O)=O)cc2)n1`, the inhibition in experiment [1] is 1.28%; in [2], 0.25%; in [3], 2.58%; in [4] it was 1.92%; in experiment [5], 2.04%; in experiment [6] it was -0.08%. Besides, the inhibition in [7] is 0.81%; in experiment [8] it was 4.11%; in experiment [9] it was 4.4%; in experiment [10], 0.08%; in experiment [11], 7.75%; in [12] it was 0.36%. Besides, the inhibition was 0.38% in [13]; 5.71% in experiment [14]; 11.9% in experiment [15]; 10.9% in experiment [16]; 8% in experiment [17]; 3.48% in [18]. Also, the figures for the inhibition in experiment [19] and in [20] were 3.83% and 3.55%, respectively.
Turning to `COc1cc(N2CCN(C(C)C)CC2)ccc1Nc1nc(Nc2cccc3ncccc23)c2cc[nH]c2n1`, the inhibition in [1] was -0.51%; in experiment [2] it was -1.39%; in experiment [3], -1.2%; in experiment [4], -0.92%; in experiment [5] it was 1.96%; in experiment [6], -1.65%. The inhibition is 4.18% in experiment [7]; 5.9% in [8]; -2.85% in experiment [9]; 0% in experiment [10]; -2% in experiment [11]; 0% in experiment [12]. Further, the inhibition in experiment [13] was -0.78%; in experiment [14], 1.04%; in experiment [15] it was 1.8%; in experiment [16], 4.1%; in [17], -3.72%; in [18], 1.05%. For the same molecule, the inhibition in [19] is -2.01%; in [20], -1.3%.
